RORg inh – inhibitors of mouse ROR gamma transcriptional activity; P51450; Drosophila S2 Gal4-RORgamma UAS-luciferase reporter, 20 h; Potency, µM (top dose mostly 53.6 µM), without a hit: at the highest dose activity change, negative = inhibition, actives largely listed as inhibitors; hit rate 5.4% among 310,000; AID 2551; also: potency is read from the fitted curve at half-maximal effect; % is scaled to controls: 0 for no effect and ±100 for the full control effect; nearly all actives have a fitted effect of over 60% in size
Target sequence (P51450 whole entry, looked up, the tested form may be a part): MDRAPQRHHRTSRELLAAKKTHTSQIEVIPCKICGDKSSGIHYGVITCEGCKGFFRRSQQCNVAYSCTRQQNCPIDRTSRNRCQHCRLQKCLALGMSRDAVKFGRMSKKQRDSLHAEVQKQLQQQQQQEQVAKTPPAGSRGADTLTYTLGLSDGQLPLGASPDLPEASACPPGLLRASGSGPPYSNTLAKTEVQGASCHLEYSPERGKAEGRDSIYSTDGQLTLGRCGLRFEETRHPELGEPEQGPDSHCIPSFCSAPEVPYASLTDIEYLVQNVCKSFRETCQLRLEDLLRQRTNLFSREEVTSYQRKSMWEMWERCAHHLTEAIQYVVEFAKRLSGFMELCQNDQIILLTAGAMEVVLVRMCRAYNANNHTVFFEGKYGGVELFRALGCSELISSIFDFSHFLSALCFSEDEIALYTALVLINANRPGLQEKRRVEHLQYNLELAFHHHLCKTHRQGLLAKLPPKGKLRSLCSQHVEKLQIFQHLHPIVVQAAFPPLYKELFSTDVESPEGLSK
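Luciferase reporter read in Schneider cells carrying Gal4-RORγ (mouse) and UAS-Photinus luciferase; cells given compound 1 h before 700 uM copper sulfate induction, then incubated 20 h at ambient temperature.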
TRPV1 potentiator – potentiators of human vanilloid receptor 1 (TRPV1). TRPV1-expressing cells, Fluo-8 calcium influx, capsaicin EC20 potentiation. potentiation, % at 8.33 µM. hit rate 0.02% among 320,000; in the data active = potentiation above about 80%; inconclusive = between about 30% and that limit; also: 0% is about no effect
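Fluo-8 calcium influx in TRPV1-expressing cells, kinetic read (ex 480/em 520 nm). Compound added and read 3 min for agonist activity, followed by capsaicin at EC20 final and 2 min further read for enhancement.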
Gal4-VP16 FLuc – Gal4-VP16 reporter inhibition counter-screen; Drosophila S2 Gal4-VP16 UAS-luciferase, luminescence, 20 h; Potency, µM (titrated, usually from 53.6 µM), for inactives: top-dose activity, negative = inhibition, usual class: inhibitors; hit rate 3.5% among 310,000;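 also: Gal4-VP16 expression switched on by copper sulfate through the metallothionein promoter; potency is read from the fitted curve at half-maximal effect; % is scaled to controls: 0 for no effect and ±100 for the full control effect; nearly all actives have a fitted effect of over 50% in size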
TRPV1 ag – human TRPV1 agonism; Q8NER1; TRPV1-expressing cells, Fluo-8 calcium influx, agonist mode; activation, % at 8.33 µM; hit rate 0.19% among 320,000; AID 540275; in the data active = activation above about 80%; inconclusive = between about 30% and that limit; also: 0% is about no effect
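Fluo-8 calcium influx in TRPV1-expressing cells, kinetic read (ex 480/em 520 nm). Compound added and read 3 min for agonist activity, followed by capsaicin at EC20 final and 2 min further read for enhancement.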
uPA generation – inhibitors of cell surface uPA generation. cell surface uPA generation assay, qHTS. Potency, µM (series often up to 38.3 µM), without a hit: top-dose activity change, negative = inhibition, most hits filed as inhibitors. hit rate 0.31% among 330,000. AID 540303; active = well fitted inhibition curve with a large enough effect; inconclusive = small, poorly fitted or top-dose-only effect; inactive = no such curve, though single readings can be large or run the other way; tested in mouse RAW 264.7 cells; also: potency is read from the fitted curve at half-maximal effect; % is scaled to controls: 0 for no effect and ±100 for the full control effect; nearly all actives have a fitted effect of over 55% in size
Active calls of the source: *; ? = inconclusive; / = not tested or not shown; [ ] = remark or other dose. Shown are actives, neighbours in structure and some others; about 5.8% of the full set was active somewhere. Unless noted, calls follow the shape of the dose curve; as a rule, active = well fitted curve in the direction sought with a large enough effect; inconclusive = small, poorly fitted or top-dose-only effect, or another doubt; inactive = no such curve, though single readings can be large; an effect the other way counts as inactive or inconclusive.

SMILES | RORg inh | TRPV1 potentiator | Gal4-VP16 FLuc | TRPV1 ag | uPA generation
NC(=O)CCCCC(N)=O | -10% | / | 3% | / | /
[O-][n+]1ccccc1SSc1cccc[n+]1[O-] | 0.35µM* | / | 0.89µM* | / | /
Clc1ccc(/C=N/Nc2nnc(Cl)c3ccccc23)cc1 | ? | 2 | -25% | -1 | 4%
CCNC(=S)N1CCC(c2nc3ccccc3s2)CC1 | 33% | 6 | 12% | 8 | -3%
COC(=O)c1c(C)nc(C)c(C(=O)OC)c1-c1ccccc1[N+](=O)[O-] | -11% | / | -18% | / | /
COCCN(C)Cc1cn(-c2ccc(F)cc2F)nc1-c1ccccc1C | 6.3µM* | 0 | ? | -1 | -6%
COc1ccc(-c2n[nH]c(=S)n2-c2ccccc2C)cc1 | 5.6µM* | -12 | 6.3µM* | 1 | 5%
COc1ccc(-c2nnc(SCC(=O)NCCC(C)C)nc2-c2ccc(OC)c(OC)c2)cc1OC | 10% | 2 | -3% | 5 | -1%
CCC(=O)NC1(C(F)(F)F)C(=O)Nc2c1c(=O)[nH]c(=O)n2CC(C)C (stereo unspecified) | -1% | 0 | -2% | 2 | -3%
COc1ccccc1NC(=S)N/N=C/c1ccc(O)cc1 | 4µM* | 7 | 7.1µM* | 2 | -5%
COc1ccc(-n2cc(-c3ccc(Cl)cc3)[nH]c2=S)cc1 | -42% | / | 4% | / | -1%
CC(=O)N/N=C/c1c(C)[nH]n(-c2ccccc2)c1=O | 5µM* | 6 | 11µM* | ? | -1%
O=C(Nc1ccc(Br)cc1)c1cc(-c2ccc3c(c2)OCO3)on1 | -36% | 8 | -6% | 1 | 6%
COc1ccccc1NC(=O)CC(=O)Nc1ccccc1OC | 29% | 17 | -5% | -2 | 1%
COCC(=O)N/N=C/c1c(C)[nH]n(-c2ccccc2)c1=O | 0.63µM* | 20 | ? | -3 | -3%
CC12CCC3C(CCC4CC(O)CCC43C)C1CC=C2c1ccccc1 (stereo unspecified) | 8% | / | -5% | / | /
COC(=O)c1ccc(C(NC(=O)OCc2ccccc2)/C(=C/[C@@H](C)C(=O)NCc2nc3ccccc3s2)c2cccnc2)cc1 (stereo partly specified) | 13% | / | 5% | / | /
CN(C)CCCn1cnc2c(c1=N)C(c1ccccc1)c1ccc3ccccc3c1O2 (stereo unspecified) | 18µM* | 3 | ? | 3 | -5%
Cn1cnnc1SCC(=O)NC1CCCCCC1 | -12% | 0 | 2% | 0 | -4%
CC(C)NC(=O)Cn1cc(C(=O)C(=O)N2CCOCC2)c2ccccc21 | -30% | 6 | -7% | -6 | 0%
S=C(NCCc1ccccc1)NC1CCCCCC1 | 2.8µM* | 24 | 9%[0.365 µM] | -9 | -2%
S=c1[nH]nc(-c2ccc(Br)cc2)n1Cc1ccco1 | 1.4µM* | 6 | 2.5µM* | -1 | 0%
CCc1cc(Br)ccc1NC(=S)NCCc1ccccc1 | 5µM* | -9 | 6.3µM* | 16 | 2%
Oc1ccc(O)c(Cc2nc3ccccc3[nH]2)c1 | 16µM* | -3 | -29% | 2 | -2%
O=C(N/N=C/c1ccc([N+](=O)[O-])o1)C1CC1 | 7.9µM* | 2 | 4% | -4 | ?
SMILES | RORg inh | TRPV1 potentiator | Gal4-VP16 FLuc | TRPV1 ag | uPA generation
Oc1cccc2c(NC(=S)Nc3ccc(SC(F)F)cc3)cccc12 | 6.3µM* | 3 | 7.9µM* | 2 | -27%
CC1CCCN(C(=S)Nc2ccc(F)cc2)C1 (stereo unspecified) | 8.9µM* | 7 | 1%[10 µM] | -2 | -1%
COc1ccccc1NC(=S)N/N=C/c1cccc(C)c1 | 0.89µM* | -2 | 1.3µM* | -2 | -11%
C/C(=N\Nc1nc(C)cc(-c2ccccc2)n1)c1cccc(N)c1 | 11µM* | 3 | 16µM* | -2 | 10µM*
O=C1c2ccccc2C(=O)c2c1cccc2N(CCO)CCO | ? | -1 | -10% | 1 | -1%
CC1CCCN(C(=S)Nc2ccc(Nc3ccccc3)cc2)C1 (stereo unspecified) | 11µM* | 2 | ? | 4 | 1%
O=C(Nc1ccc(F)cc1)c1cc2ccccc2o1 | ? | -9 | 9% | 98* | ?
CN1OC(c2ccccc2)=C(CO)C1c1ccccc1 (stereo unspecified) | ? | 6 | 2% | -3 | -6%
